# Values without a mark were called inactive. Results filed as inconclusive are left out. Where a call stands in place of a potency, no number is given. Activity calls are given as the source filed them. Unless noted, calls follow the shape of the full dose curve.
# Experiments:
# [1] = Nuclear factor erythroid 2-related factor 2/antioxidant responsive element (Nrf2/ARE) small molecule agonists: qHTS cell viability counter screen in human keratinocytes (AID 1919968; active = well fitted curve in the direction sought with a large enough effect in the repeat runs; an effect the other way counts as inactive or inconclusive; also: nearly all actives have a fitted effect of over 55% in size; also: potency is read from the fitted curve at half-maximal effect)
# Summary of the method: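 KeratinoSens HaCaT cells, 1,500/well, preincubated 5 h, then exposed to compounds in DMSO for 23 h at 37 C/5% CO2. Viability read as CellTiter-Fluor fluorescence after 1 h, in the same wells as the ARE-luciferase read.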
# [2] = Nuclear factor erythroid 2-related factor 2/antioxidant responsive element (Nrf2/ARE) small molecule agonists: luciferase reporter gene qHTS assay in human keratinocytes (AID 1919969); also: nearly all actives have a fitted effect of over 35% in size; also: potency is read from the fitted curve at half-maximal effect
# [3] = molecular target: Gonadotropin-releasing hormone receptor (Homo sapiens) (UniProt P30968); assay: Human gonadotropin-releasing hormone receptor (GnRHR) small molecule agonists, calcium flux assay in GnRHR-HEK293 cells (AID 1920063); also: nearly all actives have a fitted effect of over 35% in size
# Summary of the method: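 HEK293 cells stably expressing human GnRHR were dye-loaded for 1 h at 37 C. Compound was added in agonist mode and fluorescence (Ex/Em 480/540) recorded kinetically for 3 min. Fifteen concentrations, triplicates.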
# [4] = molecular target: KiSS-1 receptor (Homo sapiens) (UniProt Q969F8); assay: Human kisspeptin (KISS1R) small molecule agonists, calcium flux assay in KISS1R-HEK293 cells (AID 1920064; active = well fitted curve in the direction sought with a large enough effect in the repeat runs; an effect the other way counts as inactive or inconclusive)
# Summary of the method: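 HEK293 cells stably expressing human KISS1R were loaded with calcium dye for 1 h at 37 C, then given compound; fluorescence (Ex/Em 480/540) was read kinetically for 3 min. Fifteen concentrations, triplicate.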
# [5] = G protein-coupled receptor (GPCR) small molecule agonists, calcium flux assay: HEK293 wild type cell line counter screen (AID 1920065)
# Summary of the method: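 Wild-type HEK293 cells plated 18 h, loaded with calcium dye 1 h at 37 C, then compounds added in agonist mode (ATP as positive control). Kinetic fluorescence Ex/Em 480/540 recorded 3 min at 1 sec intervals; 15 concentrations, triplicate.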
# [6] = p53 small molecule agonists, cell-based qHTS assay with human liver microsomes (AID 1963577)
# Summary of the method: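 p53RE-bla reporter cells were pre-incubated 5 h at 37 C, then treated with compounds plus human liver microsomes (0.5 mg/mL final) and NADPH (0.5 mg/mL final) for 16 h at 37 C. Beta-lactamase activity was read by LiveBLAzer fluorescence after 2 h at room temperature.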
# [7] = p53 small molecule agonists, cell-based qHTS assay with rat liver microsomes (AID 1963578)
# Summary of the method: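 p53RE-bla cells were exposed to compounds together with rat liver microsomes (0.5 mg/mL final) and NADPH (0.5 mg/mL final) for 16 h at 37 C, then read by LiveBLAzer beta-lactamase fluorescence after 2 h at room temperature.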
# [8] = p53 small molecule agonists, cell-based qHTS assay with human liver microsomes: qHTS cell viability counter screen (AID 1963579); also: nearly all actives have a fitted effect of over 45% in size
# Summary of the method: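 p53RE-bla cells (4,000/well) were pre-incubated 5 h at 37 C, then given compounds in DMSO plus human liver microsomes (0.5 mg/mL final) and NADPH (0.5 mg/mL final) for 16 h at 37 C. Viability was read by CellTiter-Glo luminescence.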
# [9] = p53 small molecule agonists, cell-based qHTS assay with rat liver microsomes: qHTS cell viability counter screen (AID 1963580); also: nearly all actives have a fitted effect of over 45% in size
# Summary of the method: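 Viability is assessed in parallel with the p53 reporter read: HCT-116 p53RE-bla cells receive compounds plus rat microsomes and NADPH (0.5 mg/mL final apiece), incubate 16 h at 37 C, and then CellTiter-Glo luminescence is recorded.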
# [10] = p53 small molecule agonists, cell-based qHTS assay: qHTS cell viability counter screen (AID 1963581); also: nearly all actives have a fitted effect of over 45% in size
# Summary of the method: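 p53RE-bla HCT-116 cells, compounds added 5 h after plating and incubated 16 h at 37 C. Cytotoxicity measured in the same wells as intracellular ATP by CellTiter-Glo luminescence after 30 min at room temperature.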
# [11] = p53 small molecule agonists, cell-based qHTS assay (AID 1963582; active = well fitted activation curve with a large enough effect in the signal ratio in the repeat runs, not every such curve was filed as active; the % refers to the signal ratio; also: potency is read from the fitted curve at half-maximal effect)
# Summary of the method: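 p53RE-bla reporter cells, compounds added in DMSO after 5 h plating, incubated 16 h at 37 C. Beta-lactamase read via 2 h room-temperature LiveBLAzer B/G FRET substrate, fluorescence intensity.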
# [12] = molecular target: 5-hydroxytryptamine receptor 2A (Homo sapiens) (UniProt P28223); assay: 5-hydroxytryptamine receptor 2A (HTR2A) small molecule antagonists, cell-based qHTS assay (AID 1963586); also: nearly all actives have a fitted effect of over 45% in size
# Summary of the method: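 Antagonist-mode intracellular calcium assay: DOI (4 nM) added after 5 min compound pre-incubation at room temperature to dye-loaded HTR2A-CHO cells. Fluorescence followed for 3 min, sampled every second.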
# [13] = molecular target: 5-hydroxytryptamine receptor 2A (Homo sapiens) (UniProt P28223); assay: 5-hydroxytryptamine receptor 2A (HTR2A) small molecule agonists, cell-based qHTS assay (AID 1963587); also: nearly all actives have a fitted effect of over 30% in size
# Summary of the method: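 CHO cells stably expressing human HTR2A, plated 18 h, loaded with calcium dye 1 h at 37 C. Agonist mode: compounds added and intracellular calcium fluorescence recorded kinetically for 2 min at 1 sec intervals.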
# [14] = molecular target: Muscarinic acetylcholine receptor M1 (Homo sapiens) (UniProt P11229); assay: Cholinergic receptor muscarinic 1 (CHRM1) small molecule antagonists, cell-based qHTS assay (AID 1963588); also: nearly all actives have a fitted effect of over 40% in size
# Summary of the method: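 CHRM1-CHO calcium-flux assay, antagonist mode. Cells were seeded 18 h, dye-loaded 1 h at 37 C and given compound for 5 min at RT, then acetylcholine was added at 50nM. FDSS fluorescence was read 3 min; 15 concentrations, three runs.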
# [15] = molecular target: Muscarinic acetylcholine receptor M1 (Homo sapiens) (UniProt P11229); assay: Cholinergic receptor muscarinic 1 (CHRM1) small molecule agonists, cell-based qHTS assay (AID 1963589); also: nearly all actives have a fitted effect of over 35% in size
# Summary of the method: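 CHO cells stably expressing human CHRM1 were loaded with calcium dye for 1 h at 37 C, then compound was added in agonist mode. Intracellular calcium fluorescence was followed kinetically at 1 s intervals. Fifteen concentrations were tested in three independent runs.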
# [16] = cAMP Responsive Elements (CRE) small molecule agonists, cell-based qHTS assay (AID 1963590)
# Summary of the method: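 CRE-bla HEK 293T cells, 2,000/well in DMEM with 10% dialyzed FBS and 25 mM HEPES, pre-incubated 18 h at 37 C, then exposed to compound 3 h at 37 C. Beta-lactamase reporter read with LiveBLAzer B/G FRET substrate after 2 h at room temperature.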
# [17] = cAMP Responsive Elements (CRE) small molecule antagonists, cell-based qHTS assay (AID 1963591; active = well fitted inhibition curve with a large enough effect in the signal ratio in the repeat runs, not every such curve was filed as active; the % refers to the signal ratio)
# Summary of the method: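 CRE-bla HEK293T cells plated 18 h, then given compound plus NKH477 at 0.25 uM final for 3 h at 37C. Beta-lactamase reporter read with LiveBLAzer B/G FRET substrate after 2 h at room temperature.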
# [18] = molecular target: Beta-2 adrenergic receptor (Homo sapiens) (UniProt P07550); assay: Adrenergic beta2 receptor (ADRB2) small molecule antagonists, cell-based qHTS assay (AID 1963592); also: series mostly up to about 92 µM; nearly all actives have a fitted effect of over 50% in size
# Summary of the method: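 Cells (CHO, stable ADRB2 overexpression) incubated 18-20hr at 37C; compounds added from DMSO; agonist mix (1nM isoproterenol, 100uM IBMX, 25uM Ro-20-1724) added; 0.5hr RT; d2-cAMP and anti-cAMP-cryptate added; 1hr RT; 665/615 nm read.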
# [19] = molecular target: D(2) dopamine receptor (Homo sapiens) (UniProt P14416); assay: Dopamine D2 receptor (DRD2) small molecule agonists, cell-based qHTS assay (AID 1963594); also: nearly all actives have a fitted effect of over 35% in size; also: potency is read from the fitted curve at half-maximal effect
# Summary of the method: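 HEK293 cells stably expressing human DRD2, pre-treated with PDE inhibitor Ro20-1724 (0.1 mM final) and compound 10 min at room temperature, then stimulated with NKH477 (200nM […]) for 30 min. cAMP read by HTRF (665/620 nm).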
# [20] = molecular target: D(2) dopamine receptor (Homo sapiens) (UniProt P14416); assay: Dopamine D2 receptor (DRD2) small molecule antagonists, cell-based qHTS assay (AID 1963595; active = well fitted inhibition curve with a large enough effect in the signal ratio in the repeat runs, with a control signal flat; the % refers to the signal ratio)
# Summary of the method: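 Readout: HTRF cAMP, cAMP-d2 competing with cellular cAMP for anti-cAMP cryptate, read after 1 h. Cells: DRD2-HEK293. Conditions: 0.1 mM Ro20-1724, 12 nM quinpirole, 200 nM NKH477, 30 min RT.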
# 5-hydroxytryptamine receptor 2A (Homo sapiens), sequence (P28223 whole entry, looked up): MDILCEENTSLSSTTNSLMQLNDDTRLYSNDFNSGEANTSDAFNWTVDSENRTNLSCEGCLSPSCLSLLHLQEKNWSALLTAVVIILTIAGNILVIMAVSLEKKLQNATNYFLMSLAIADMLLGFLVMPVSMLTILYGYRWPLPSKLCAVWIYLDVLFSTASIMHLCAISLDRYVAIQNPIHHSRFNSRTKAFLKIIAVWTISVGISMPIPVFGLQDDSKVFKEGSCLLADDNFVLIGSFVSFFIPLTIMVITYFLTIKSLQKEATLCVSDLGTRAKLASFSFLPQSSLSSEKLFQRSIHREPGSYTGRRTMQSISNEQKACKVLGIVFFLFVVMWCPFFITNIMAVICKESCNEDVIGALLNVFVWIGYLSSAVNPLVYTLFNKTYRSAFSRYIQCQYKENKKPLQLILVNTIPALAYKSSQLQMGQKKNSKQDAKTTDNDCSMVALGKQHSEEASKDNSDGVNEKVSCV
# Beta-2 adrenergic receptor (Homo sapiens), sequence (P07550 whole entry, looked up): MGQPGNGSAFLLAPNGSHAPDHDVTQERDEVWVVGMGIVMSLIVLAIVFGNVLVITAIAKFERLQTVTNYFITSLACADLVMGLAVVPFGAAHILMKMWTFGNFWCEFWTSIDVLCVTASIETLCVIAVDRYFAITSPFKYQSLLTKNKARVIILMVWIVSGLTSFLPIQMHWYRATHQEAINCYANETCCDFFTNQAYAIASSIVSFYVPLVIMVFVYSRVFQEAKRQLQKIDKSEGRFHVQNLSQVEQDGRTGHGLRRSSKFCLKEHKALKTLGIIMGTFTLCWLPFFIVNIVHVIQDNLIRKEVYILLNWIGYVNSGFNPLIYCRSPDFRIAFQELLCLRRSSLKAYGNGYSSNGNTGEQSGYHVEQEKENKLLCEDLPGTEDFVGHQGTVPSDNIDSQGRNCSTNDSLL
# D(2) dopamine receptor (Homo sapiens), sequence (P14416 whole entry, looked up): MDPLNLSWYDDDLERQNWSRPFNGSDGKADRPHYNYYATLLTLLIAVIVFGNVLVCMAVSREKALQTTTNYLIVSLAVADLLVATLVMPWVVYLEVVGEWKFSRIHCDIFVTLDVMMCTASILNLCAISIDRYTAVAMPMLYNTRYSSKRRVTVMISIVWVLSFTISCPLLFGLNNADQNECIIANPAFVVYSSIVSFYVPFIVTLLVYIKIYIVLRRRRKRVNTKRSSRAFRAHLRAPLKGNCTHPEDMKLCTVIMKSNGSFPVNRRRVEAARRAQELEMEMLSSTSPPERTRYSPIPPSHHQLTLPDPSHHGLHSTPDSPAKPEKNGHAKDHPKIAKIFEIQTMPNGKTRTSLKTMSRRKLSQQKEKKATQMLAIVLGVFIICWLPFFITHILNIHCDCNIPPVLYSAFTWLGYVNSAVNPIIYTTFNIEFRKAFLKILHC
# KiSS-1 receptor (Homo sapiens), sequence (Q969F8 whole entry, looked up): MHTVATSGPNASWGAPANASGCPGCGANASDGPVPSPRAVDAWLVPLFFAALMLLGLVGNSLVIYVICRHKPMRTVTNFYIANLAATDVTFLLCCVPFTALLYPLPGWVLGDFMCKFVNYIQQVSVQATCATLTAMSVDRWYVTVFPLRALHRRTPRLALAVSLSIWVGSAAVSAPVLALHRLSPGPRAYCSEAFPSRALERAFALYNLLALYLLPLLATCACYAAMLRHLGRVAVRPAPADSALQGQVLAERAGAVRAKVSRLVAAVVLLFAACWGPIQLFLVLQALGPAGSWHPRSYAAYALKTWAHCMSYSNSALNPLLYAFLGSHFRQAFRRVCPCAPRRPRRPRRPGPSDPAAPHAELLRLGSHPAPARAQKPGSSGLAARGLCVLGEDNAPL
# Muscarinic acetylcholine receptor M1 (Homo sapiens), sequence (P11229 whole entry, looked up): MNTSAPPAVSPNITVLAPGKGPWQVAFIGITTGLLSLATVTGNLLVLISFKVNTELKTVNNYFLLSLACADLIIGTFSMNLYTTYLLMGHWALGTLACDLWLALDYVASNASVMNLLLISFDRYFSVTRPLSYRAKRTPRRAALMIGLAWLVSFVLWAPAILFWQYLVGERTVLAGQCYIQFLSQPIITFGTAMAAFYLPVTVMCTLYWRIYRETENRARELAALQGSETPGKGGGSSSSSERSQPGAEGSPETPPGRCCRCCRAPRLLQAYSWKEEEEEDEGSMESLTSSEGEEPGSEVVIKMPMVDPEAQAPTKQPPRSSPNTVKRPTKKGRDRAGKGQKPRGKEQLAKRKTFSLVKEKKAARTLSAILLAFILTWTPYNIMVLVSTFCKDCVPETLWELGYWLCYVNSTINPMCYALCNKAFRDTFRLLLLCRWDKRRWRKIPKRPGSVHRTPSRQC
# Gonadotropin-releasing hormone receptor (Homo sapiens), sequence (P30968 whole entry, looked up): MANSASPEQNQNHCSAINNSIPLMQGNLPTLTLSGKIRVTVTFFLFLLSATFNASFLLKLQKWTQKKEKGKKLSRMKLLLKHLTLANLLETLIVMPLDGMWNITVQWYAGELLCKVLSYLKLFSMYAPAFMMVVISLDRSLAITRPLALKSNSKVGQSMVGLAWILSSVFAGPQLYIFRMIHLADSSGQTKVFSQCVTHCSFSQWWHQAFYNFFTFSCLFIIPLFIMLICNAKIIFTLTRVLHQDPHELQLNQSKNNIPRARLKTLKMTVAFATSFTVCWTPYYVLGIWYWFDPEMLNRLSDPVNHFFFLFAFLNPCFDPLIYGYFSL
SMILES,Potency [1],Potency [2],Potency [3],outcome [4],outcome [5],Potency [6],Potency [7],Potency [8],Potency [9],Potency [10],Potency [11],Potency [12],Potency [13],Potency [14],Potency [15],Potency [16],Potency [17],Potency [18],Potency [19],Potency [20]
COc1cc2c(cc1OC)C(=O)CC2,inactive,inactive,inactive,inactive,inactive,inactive,inactive,inactive,inactive,inactive,inactive,inactive,inactive,inactive,inactive,inactive,inactive,inactive,inactive,inactive
CCCCC(CC)COC(=O)c1ccccc1O (centres undefined),inactive,inactive,inactive,inactive,inactive,inactive,inactive,inactive,inactive,inactive,inactive,inactive,inactive,inactive,inactive,inactive,inactive,inactive,inactive,inactive
Cc1cnc(C)c(C)n1,inactive,inactive,inactive,inactive,inactive,inactive,inactive,inactive,inactive,inactive,inactive,inactive,inactive,inactive,inactive,inactive,inactive,inactive,inactive,inactive
NC(=O)c1ncn([C@@H]2O[C@H](CO)[C@@H](O)[C@H]2O)c1N,inactive,inactive,inactive,inactive,inactive,inactive,inactive,inactive,inactive,inactive,inactive,inactive,inactive,inactive,inactive,inactive,inactive,inactive,inactive,inactive
Cc1ccco1,inactive,inactive,inactive,inactive,inactive,inactive,inactive,inactive,inactive,inactive,inactive,inactive,inactive,inactive,inactive,inactive,inactive,inactive,inactive,–
CCOC(=O)Oc1ccc(CCNC(=O)[C@H](CCSC)NC(C)=O)cc1OC(=O)OCC,inactive,inactive,inactive,inactive,inactive,inactive,inactive,inactive,inactive,inactive,inactive,inactive,inactive,inactive,inactive,inactive,inactive,inactive,2.37 µM (active),inactive
O=C(O)c1c(O)c(-c2ccccc2)nc2ccccc12,inactive,inactive,inactive,inactive,inactive,inactive,inactive,inactive,inactive,inactive,19.9 µM (active),inactive,inactive,inactive,inactive,inactive,inactive,inactive,inactive,inactive
Cc1ccnc(N)c1,inactive,inactive,inactive,inactive,inactive,inactive,inactive,inactive,inactive,inactive,inactive,inactive,inactive,inactive,inactive,inactive,inactive,inactive,inactive,inactive
CC(C)=CC1CC(C)CCO1 (centres undefined),inactive,inactive,inactive,inactive,inactive,inactive,inactive,inactive,inactive,inactive,inactive,inactive,inactive,inactive,inactive,inactive,inactive,inactive,inactive,inactive
CCOC(=O)C(O)c1ccccc1 (centres undefined),inactive,inactive,inactive,inactive,inactive,inactive,inactive,inactive,inactive,inactive,inactive,inactive,inactive,inactive,inactive,inactive,inactive,inactive,inactive,inactive
N#CSCC(=O)O,inactive,inactive,inactive,inactive,inactive,inactive,inactive,inactive,inactive,inactive,inactive,inactive,inactive,inactive,inactive,inactive,inactive,inactive,inactive,inactive
O=C(O)/C=C/c1ccc(/C=C/C(=O)O)cc1,inactive,inactive,inactive,inactive,inactive,inactive,inactive,inactive,inactive,inactive,inactive,inactive,inactive,inactive,inactive,inactive,inactive,inactive,inactive,inactive
CCCCCCn1c(=O)c2c(ncn2C)n(C)c1=O,inactive,inactive,inactive,inactive,inactive,inactive,inactive,inactive,inactive,inactive,inactive,inactive,inactive,inactive,inactive,inactive,inactive,inactive,inactive,inactive
O=C(O)CCCc1ccccc1,inactive,inactive,inactive,inactive,inactive,inactive,inactive,inactive,inactive,inactive,inactive,inactive,inactive,inactive,inactive,inactive,inactive,inactive,inactive,inactive
COc1ccc2sc(C(=O)Nc3nnn[nH]3)c(OC(C)C)c2c1,27.2 µM (active),24.2 µM (active),inactive,inactive,inactive,inactive,inactive,inactive,inactive,inactive,inactive,inactive,inactive,inactive,inactive,–,–,–,–,–
O=CNNC=O,inactive,inactive,inactive,inactive,inactive,inactive,inactive,inactive,inactive,inactive,inactive,inactive,inactive,inactive,inactive,inactive,inactive,inactive,inactive,–
CCOC(=O)C(C)(C)C,inactive,inactive,inactive,inactive,inactive,inactive,inactive,inactive,inactive,inactive,inactive,inactive,inactive,inactive,inactive,inactive,inactive,inactive,inactive,inactive
CC(=O)c1ccc(Cl)c(Cl)c1Cl,inactive,inactive,inactive,inactive,inactive,inactive,inactive,inactive,inactive,inactive,inactive,inactive,inactive,inactive,inactive,inactive,inactive,inactive,inactive,inactive
Nc1ccc(C(=O)NCC(=O)O)cc1,inactive,inactive,inactive,inactive,inactive,inactive,inactive,inactive,inactive,inactive,inactive,inactive,inactive,inactive,inactive,inactive,inactive,inactive,inactive,–
O=P(O)(O)Oc1ccccc1,inactive,inactive,inactive,inactive,inactive,inactive,inactive,inactive,inactive,inactive,inactive,inactive,inactive,inactive,inactive,inactive,inactive,inactive,inactive,inactive
N#Cc1cscn1,inactive,inactive,inactive,inactive,inactive,inactive,inactive,inactive,inactive,inactive,inactive,inactive,inactive,inactive,inactive,inactive,inactive,inactive,inactive,inactive
C=C(C)CCO,inactive,inactive,inactive,inactive,inactive,inactive,inactive,inactive,inactive,inactive,inactive,inactive,inactive,inactive,inactive,inactive,inactive,inactive,inactive,inactive
O=c1cc[nH]cc1,inactive,inactive,inactive,inactive,inactive,inactive,inactive,inactive,inactive,inactive,inactive,inactive,inactive,inactive,inactive,inactive,inactive,inactive,inactive,inactive
Cc1cccc(C(=O)O)c1[N+](=O)[O-],inactive,inactive,inactive,inactive,inactive,inactive,inactive,inactive,inactive,inactive,inactive,inactive,inactive,inactive,inactive,inactive,inactive,inactive,inactive,–
CC(CO)(CO)C(=O)O,inactive,inactive,inactive,inactive,inactive,inactive,inactive,inactive,inactive,inactive,inactive,inactive,inactive,inactive,inactive,inactive,inactive,inactive,inactive,inactive
CNC(=O)N(c1ccccc1)c1ccccc1,inactive,inactive,inactive,inactive,inactive,inactive,inactive,inactive,inactive,inactive,inactive,inactive,inactive,inactive,inactive,inactive,inactive,inactive,inactive,inactive
CCCCCCC(=O)OCC,inactive,inactive,inactive,inactive,inactive,inactive,inactive,inactive,inactive,inactive,inactive,inactive,inactive,inactive,inactive,inactive,inactive,inactive,inactive,inactive
CN1C(=O)c2ccc([N+](=O)[O-])cc2C1=O,inactive,inactive,inactive,inactive,inactive,inactive,inactive,inactive,inactive,inactive,inactive,inactive,inactive,inactive,inactive,inactive,inactive,inactive,–,–

# — PubChem BioAssay (Tox21)
